Measurements: PubChem BioAssay (NCATS)
Records with an inconclusive call do not appear. Active and inactive are the calls of the source. Calls follow the shape of the dose curve; as a rule, active = well fitted curve in the direction sought with a large enough effect; inconclusive = small, poorly fitted or top-dose-only effect, or another doubt; inactive = no such curve, though single readings can be large; an effect the other way counts as inactive or inconclusive.

Assays:
[1] = test system: MCC-13; experiment: qHTS assay to identify novel small-molecules to repurpose for Merkel cell carcinoma treatment (AID 1296009); settings: MCC and control cell lines, CellTiter-Glo viability, 72 h; series mostly up to 46 µM; also: nearly all actives have a fitted effect of over 60% in size
Procedure, shortened: (§1)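 After compound transfer in DMSO, plates were kept 72 hr at 37 degree celsius. Luminescent ATP signal from CellTiter-Glo served as viability measure, normalized against DMSO and no-cell controls.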

[2] = test system: MCC-26; experiment: as above; settings: MCC and control cell lines, CellTiter-Glo viability, 72 h; series mostly up to 46 µM
Procedure, shortened: as §1

[3] = test system: MKL-1; experiment: as above; settings: MCC and control cell lines, CellTiter-Glo viability, 72 h; series mostly up to 46 µM
Procedure, shortened: as §1

[4] = test system: MKL-2; experiment: as above; settings: MCC and control cell lines, CellTiter-Glo viability, 72 h; series mostly up to 46 µM
Procedure, shortened: as §1

[5] = test system: UISO; experiment: as above; settings: MCC and control cell lines, CellTiter-Glo viability, 72 h; series mostly up to 46 µM
Procedure, shortened: as §1

[6] = test system: WaGa; experiment: as above; settings: MCC and control cell lines, CellTiter-Glo viability, 72 h; series mostly up to 46 µM
Procedure, shortened: as §1

[7] = test system: C33A; experiment: Primary qHTS to identify gynecologic anti-cancer compounds using libraries of approved drugs and bioactive compounds (AID 1345084); settings: Gynecologic cancer cell panel viability, ATPlite luminescence, 48 h; series mostly up to 57.5 µM; also: nearly all actives have a fitted effect of over 55% in size; also: potency is read from the fitted curve at half-maximal effect
Procedure, shortened: (§2)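 ATP-based viability (ATPlite), 1,000 cells/well, 16 h pre-incubation, 48 h compound at 37 C, 5% CO2, 15 min RT before read.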

[8] = test system: CAOV3; experiment: as above; settings: Gynecologic cancer cell panel viability, ATPlite luminescence, 48 h; series mostly up to 57.5 µM
Procedure, shortened: as §2

[9] = test system: CASKI; experiment: as above; settings: Gynecologic cancer cell panel viability, ATPlite luminescence, 48 h; series mostly up to 57.5 µM
Procedure, shortened: as §2

[10] = test system: Es-2; experiment: as above; settings: Gynecologic cancer cell panel viability, ATPlite luminescence, 48 h; series mostly up to 57.5 µM
Procedure, shortened: as §2

[11] = test system: HeLa; experiment: as above; settings: Gynecologic cancer cell panel viability, ATPlite luminescence, 48 h; series mostly up to 57.5 µM
Procedure, shortened: as §2

[12] = test system: Hek293T; experiment: as above; settings: Gynecologic cancer cell panel viability, ATPlite luminescence, 48 h, control line for the selectivity index; series mostly up to 57.5 µM
Procedure, shortened: as §2

[13] = test system: JEG-3; experiment: as above; settings: Gynecologic cancer cell panel viability, ATPlite luminescence, 48 h; series mostly up to 57.5 µM
Procedure, shortened: as §2

[14] = test system: OV90; experiment: as above; settings: Gynecologic cancer cell panel viability, ATPlite luminescence, 48 h; series mostly up to 57.5 µM
Procedure, shortened: as §2

[15] = test system: PA-1; experiment: as above; settings: Gynecologic cancer cell panel viability, ATPlite luminescence, 48 h; series mostly up to 57.5 µM
Procedure, shortened: as §2

[16] = test system: SKOV3; experiment: as above; settings: Gynecologic cancer cell panel viability, ATPlite luminescence, 48 h; series mostly up to 57.5 µM
Procedure, shortened: as §2

[17] = test system: Tov-21-G; experiment: as above; settings: Gynecologic cancer cell panel viability, ATPlite luminescence, 48 h; series mostly up to 57.5 µM
Procedure, shortened: as §2

[18] = test system: NIH3T3; experiment: qHTS assay to identify novel small-molecules to repurpose for Merkel cell carcinoma treatment (AID 1296009); settings: MCC and control cell lines, CellTiter-Glo viability, 72 h; at 44.8 µM (top of the series) unless noted; also: nearly all actives have a fitted effect of over 60% in size
Procedure, shortened: as §1

Measured: Potency

[O-][n+]1cccc(/C(Cl)=N/OC[C@@H](O)CN2CCCCC2)c1
inactive: [1] | [2] | [3] | [4] | [5] | [6] | [7] | [8] | [9] | [10] | [11] | [12] | [13] | [14] | [15] | [16] | [17]

Fc1ccc(C(c2ccc(F)cc2)N2CCNCC2)cc1
inactive: [1] | [2] | [3] | [4] | [5] | [6] | [7] | [8] | [9] | [10] | [11] | [12] | [13] | [14] | [15] | [16] | [17]

CCC1(c2cnc[nH]2)Cc2ccccc2C1
inactive: [1] | [2] | [3] | [4] | [18] | [5] | [6] | [7] | [9] | [10] | [11] | [12] | [13] | [14] | [15] | [16] | [17]

CC1(C)O[C@@H]2C[C@H]3[C@@H]4CCC5=CC(=O)C=C[C@]5(C)[C@@]4(F)[C@@H](O)C[C@]3(C)[C@]2(C(=O)CO)O1
inactive: [1] | [2] | [3] | [4] | [5] | [6] | [7] | [8] | [9] | [10] | [11] | [12] | [13] | [14] | [15] | [16] | [17]

C/C(=C1\CCOC(=O)S1)N(C=O)Cc1cnc(C)nc1N
inactive: [1] | [2] | [3] | [4] | [5] | [6] | [7] | [8] | [9] | [10] | [11] | [12] | [13] | [14] | [15] | [16] | [17]

CCCOc1ccc2c(c1)CC[C@@H]1[C@@H]2CC[C@]2(C)C(OC)CC[C@@H]12 (some centres undefined)
inactive: [1] | [2] | [3] | [4] | [5] | [6] | [7] | [8] | [9] | [10] | [11] | [12] | [13] | [14] | [15] | [16] | [17]

CCC(CN)=C(c1ccccc1)c1ccccc1
inactive: [1] | [2] | [3] | [4] | [18] | [5] | [6] | [7] | [8] | [9] | [10] | [11] | [12] | [13] | [15] | [16] | [17]

CC(=O)OCC(=O)[C@@]1(O)CCC2C3CCC4=CC(=O)CC[C@]4(C)C3[C@@H](O)C[C@@]21C (some centres undefined)
inactive: [1] | [2] | [3] | [4] | [5] | [6] | [7] | [9] | [10] | [11] | [12] | [13] | [14] | [15] | [16] | [17]

Nc1ccc(C(=O)OCC(O)CO)cc1 (centres undefined)
inactive: [1] | [2] | [3] | [4] | [5] | [6] | [7] | [8] | [9] | [10] | [11] | [12] | [13] | [14] | [16] | [17]

CN(C)C(=O)CNC(=O)Cc1ccccc1
inactive: [1] | [2] | [3] | [4] | [5] | [6] | [7] | [8] | [9] | [10] | [11] | [12] | [13] | [14] | [15] | [16] | [17]

CC1(C)O[C@@H]2C[C@H]3[C@@H]4C[C@H](F)C5=CC(=O)C=C[C@]5(C)[C@@]4(F)[C@@H](O)C[C@]3(C)[C@]2(C(=O)CO)O1
inactive: [1] | [2] | [3] | [4] | [5] | [6] | [7] | [9] | [10] | [11] | [12] | [13] | [14] | [15] | [16] | [17]

C[C@H]1NCc2cc(-c3ccc4c(=O)c(C(=O)O)cn(C5CC5)c4c3OC(F)F)ccc21
inactive: [1] | [2] | [3] | [4] | [5] | [6] | [7] | [8] | [9] | [10] | [11] | [12] | [13] | [14] | [15] | [17]

O=C(O)c1ccccc1S
inactive: [1] | [2] | [3] | [4] | [5] | [6] | [7] | [8] | [9] | [10] | [11] | [12] | [13] | [14] | [15] | [16] | [17]

CC[C@@H]([C@H](C)O)n1ncn(-c2ccc(N3CCN(c4ccc(OC[C@@H]5CO[C@@](Cn6cncn6)(c6ccc(F)cc6F)C5)cc4)CC3)cc2)c1=O
active: [7] 11.2 µM | [14] 15.8 µM | [16] 15.8 µM
inactive: [1] | [2] | [3] | [4] | [5] | [6] | [8] | [11] | [13]

CCN1C(=O)c2ccccc2C1Nc1ccc(OCCN2CCCCC2)cc1 (centres undefined)
inactive: [1] | [2] | [3] | [4] | [5] | [6] | [7] | [8] | [9] | [10] | [11] | [12] | [13] | [15] | [16] | [17]

CC(C)=CCC/C(C)=C/CC/C(C)=C/C(=O)OCC(=O)[C@@]1(O)CC[C@H]2[C@@H]3CCC4=CC(=O)C=C[C@]4(C)[C@H]3[C@@H](O)C[C@@]21C
inactive: [1] | [2] | [3] | [4] | [5] | [6] | [7] | [8] | [9] | [11] | [13] | [14] | [17]
active: [12] 35.5 µM
